Shiga toxin inh – A qHTS for Small Molecule Inhibitors of Shiga Toxin | Vero cells, Shiga toxin protein synthesis inhibition reporter | inhibition, % at 38.7 µM | AID 2315, 2010 | hit rate 9.2% among 290,000; in the data active = inhibition mostly above about 28%, no sharp cut-off; inactive = mostly below about 43%; note: 0% is about no effect
Pf growth 96h – Primary qHTS for delayed death inhibitors of the malarial parasite plastid, 96 hour incubation; P. falciparum luciferase reporter growth, 96 h; Potency, µM (top dose mostly 28.7 µM), inactives show top-dose activity change, negative = inhibition, hits mostly inhibitors; hit rate 6.9% among 320,000; AID 504834, 2011; note: potency is the fitted concentration of half-maximal effect; % is set by controls: 0 for no effect and ±100 for the full control effect
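P. falciparum expressing integrated firefly luciferase, in erythrocytes at 2% hematocrit, 0.05% parasitemia, incubated with compounds 96 h at 37 C, 5% CO2. Growth inhibition read as loss of luminescence; two-generation exposure targets delayed-death apicoplast inhibitors.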
Cycloheximide cs – Cycloheximide Counterscreen for Small Molecule Inhibitors of Shiga Toxin | cell reporter, cycloheximide protein synthesis inhibition counterscreen | max response, % | hit rate 12% among 300,000; in the data active = max response mostly above about 13%, no sharp cut-off; inactive = mostly below about 14%; note: read at 38.3 µM for the half of the compounds with a filed dose; 0% is about no effect
FBPA Giardia inh – qHTS Assay for Inhibitors of Fructose-1,6-bisphosphate Aldolase from Giardia Lamblia | A8B2U2 | purified Giardia FBPA | Potency, µM (doses to about 59.6 µM), for the others: at the top dose activity, negative = inhibition, usual class: inhibitors | hit rate 0.71% among 290,000 | AID 2451, 2010; note: potency is the fitted concentration of half-maximal effect; % is set by controls: 0 for no effect and ±100 for the full control effect; nearly all actives have a fitted effect of over 55% in size
Target sequence (A8B2U2 whole entry, looked up): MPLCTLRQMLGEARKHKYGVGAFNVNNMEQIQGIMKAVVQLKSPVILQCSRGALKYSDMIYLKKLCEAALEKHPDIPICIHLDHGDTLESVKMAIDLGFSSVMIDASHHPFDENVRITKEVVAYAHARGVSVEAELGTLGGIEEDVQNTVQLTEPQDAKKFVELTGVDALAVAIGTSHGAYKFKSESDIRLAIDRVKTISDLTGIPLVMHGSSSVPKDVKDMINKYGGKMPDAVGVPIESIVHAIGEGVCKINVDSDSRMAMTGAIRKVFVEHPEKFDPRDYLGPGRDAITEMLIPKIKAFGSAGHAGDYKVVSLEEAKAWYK
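40 nM FBPA preincubated 10 min at RT with compound (up to 57.5 uM final), then substrate plus GAPDH/TPI/NAD/arsenate coupling and diaphorase/resazurin added. Fluorescence read after 20 min at RT, 525/598 nm.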
Pf growth 48h – Primary qHTS for delayed death inhibitors of the malarial parasite plastid, 48 hour incubation. P. falciparum luciferase growth in erythrocytes, 48 h. Potency, µM (top dose mostly 28.7 µM), without a hit: at the top dose activity change, negative = inhibition, most hits filed as inhibitors. hit rate 5.9% among 310,000; note: potency is the fitted concentration of half-maximal effect; % is set by controls: 0 for no effect and ±100 for the full control effect
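Luciferase-expressing P. falciparum in infected erythrocytes (2% hematocrit, 0.1% parasitemia final) in RPMI 1640/0.5% Albumax were exposed to compound for 48 hours at 37 C, 5% CO2; growth read as luminescence.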
NS1 function inh – qHTS Assay for Inhibitors of Influenza NS1 Protein Function. AID 2326, 2010. Potency, µM (series often up to 46.1 µM), for the others: top-dose activity, positive = more growth. hit rate 0.4% among 270,000; calls by dose curve; note: potency is the fitted concentration of half-maximal effect; actives are rising curves; nearly all actives have a fitted effect of over 50% in size
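In this qHTS, NS1 from influenza A is expressed in budding yeast, where it slows growth. Cells are switched from glucose to 2% galactose medium (pH 6.0, -URA), treated with compound, and growth recovery is read at OD600.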
* marks the source's active call; other numbers are inactive results; i = inactive; ? = inconclusive; . = no result shown; [ ] = dose if it differs, or a comment. Most compounds without a hit are left out; they make up all but 21% or so of the library. Unless noted, calls come from the whole dose curve; as a rule, active = well fitted curve in the direction sought with a large enough effect; inconclusive = small, poorly fitted or top-dose-only effect, or another doubt; inactive = no such curve, though single readings can be large; an effect the other way counts as inactive or inconclusive.

SMILES	Shiga toxin inh	Pf growth 96h	Cycloheximide cs	FBPA Giardia inh	Pf growth 48h	NS1 function inh
O=S(=O)(c1ccc2c(c1)CCC2)N1CCNCC1	.	29%	.	.	0%	.
CCOC(=O)CSc1nnc(CNC(=O)c2ccc(S(=O)(=O)N3CCCCC3)cc2)n1C	-7	33%	1	6%	-5%	-13%
Cc1cccc(N=c2c([N+](=O)[O-])nn(-c3ccc(Cl)cc3)n2O)c1	35	-19%	20*	-12%	?	-4%
Cc1cc(C)n(-c2ccc(NN=C(C#N)C#N)cc2)n1	18	?	14	?	?	-72%
CCOC(=O)c1ccc(-c2c(-c3cc(OC)c(OC)c(OC)c3)noc2C)cc1F	9	-6%	-2	12%	?	-34%
CCOc1cc(/C=N/NC(=O)c2cccnc2)ccc1OC(=O)c1ccco1	-13	2%	5	0%	8%	.
Cc1cc(C(=O)CN2CCCC(C)C2)c(C)n1-c1ccc(F)cc1 (stereo not given)	53*	?	50*	2%	43%	8%
CN(C)C(=O)N1CCN(S(=O)(=O)c2ccc3ccccc3c2)CC1	.	10µM*	-3	8%	8%	-6%
CC(NC(=O)CCc1nnc(Cc2cccc(C(F)(F)F)c2)o1)C1CC1 (stereo not given)	92*	32%	53*	5%	3%	-1%
Cn1ccnc1SCC(=O)Nc1ccc2c(c1)COC2=O	52*	.	14	1%	10%	2%
CCOC(=O)c1sc2nc(-c3ccccc3)ccc2c1N	67*	-1%	92*	7%	85%	-7%
CCC(=O)Nc1ccc(C(=O)CSc2nnc(-c3ccc(NS(=O)(=O)CC)cc3)o2)cc1OC	-11	9%	-3	4%	10%	8%
COc1ccc(/C(C)=N/NC(=O)c2ccncc2)cc1	-5	-23%	-3	-1%	43%	-6%
COc1cc(Cl)c(C)cc1NC(=O)COC(=O)C1=COCCO1	.	40%	.	.	6%	.
Nc1nc2c(nc(SCc3ccccc3Br)n2[C@@H]2O[C@H](CO)[C@@H](O)[C@H]2O)c(=O)[nH]1	-9	-6%	-1	8%	-32%[0.00184 µM]	9%
Cc1ccc(NS(=O)(=O)c2cccc(C(=O)N/N=C/c3c(C)nn(-c4ccccc4)c3N3CCCC3)c2)c(C)c1	-6	?	6	2%	-7%	?
Cc1cc(C)cc(NC(=O)C2CCCN(c3nc(C)cc(C)n3)C2)c1 (stereo not given)	-12	.	4	3%	.	-11%
CC(=O)NCCc1nc2ccccc2n1CCOc1cccc(C)c1	2	?	2	0%	?	-2%
COc1ccccc1NS(=O)(=O)c1cccc(NC(=O)c2nn(C)c(=O)c3ccccc23)c1	.	10µM*	.	.	?	.
Cc1ccc2c(c1)C(c1ccccc1)N(C(=O)c1ccc(Br)o1)CC(=O)N2 (stereo not given)	13	8%	5	-20%	.	25%
CC(=O)Oc1ccc(OC(C)=O)c(S(=O)(=O)c2ccc(C)c(C)c2)c1	3	12µM*	-3	0%	23%	-6%
O=c1[nH]c(CSc2nc3ccccc3s2)nc2ccccc12	52*	60%	30*	-7%	37%	-3%
CCS(=O)(=O)N1CCC(C(=O)NCCCN2CCC(Cc3ccccc3)CC2)CC1	14	9.3µM*	-5	1%	-2%	2%
CC(C)Cn1nnnc1S(=O)(=O)CC#N	.	.	.	3%	.	.
Cc1cc(=O)[nH]c(N/N=C/c2cccc(Br)c2)n1	.	-19%	15*	-20%	?	2%
SMILES	Shiga toxin inh	Pf growth 96h	Cycloheximide cs	FBPA Giardia inh	Pf growth 48h	NS1 function inh
COc1ccc(CCNc2nc(C)nc3c2nnn3Cc2ccccc2)cc1OC	-3	-29%	1	5%	?	10%
CCOC(=O)c1cc(C)n(-c2ccc(OC)c(OC)c2)c1C	-16	22%	-9	-11%	?	-12%
CCC1=Nc2cc(C(=O)NCc3cccnc3)ccc2Sc2ccc(C)cc21	-14	?	0	-10%	?	7%
CCOC(=O)N1CCC(NC(=O)c2cc(C(=O)Nc3cccc(C(F)(F)F)c3)ccc2CO)CC1	13	2.3µM*	-2	15%	-10%	.
COc1cc(C(=S)N2CCCC2)ccc1OS(=O)(=O)c1ccc(NC(C)=O)cc1	31	126%	3	6%	2.1µM*	.
COCCCNC(=S)N/N=C/c1cccc(OC)c1O	49*	?	42*	8%	0.41µM*	1%
O=C(Nc1ccc(Br)cc1)C1CC(c2c(F)cccc2Cl)=NO1 (stereo not given)	16	67%	13*	-8%	46%	-30%
Cc1cc(CNC(=O)C2CCC(=O)N(CCc3cccc(F)c3)C2)on1 (stereo not given)	6	13µM*	-1	.	-2%	-8%
CC(CNC(=O)CCn1ccc2cc(S(=O)(=O)N3CCCC3)ccc21)c1ccccc1 (stereo not given)	-3	12µM*	-3	8%	?	2%
CC(=O)c1ccc(NC(=O)CCCN2C(=O)C(c3ccccc3)Oc3cccnc32)cc1 (stereo not given)	-13	?	13	12%	?	-9%
CN(C)c1cccc(C(=O)NCC2CCCO2)c1 (stereo not given)	42*	-11%	14	-6%	50%	-2%
O=C(/C=C/c1cccc([N+](=O)[O-])c1)n1cnc2ccccc21	-8	174%	-2	1%	-16%	0%
O=C(/C=C/c1c(F)cccc1Cl)c1ccc(F)cc1	132*	78%	35*	-3%	?	-6%
O=C(NC12CC3CC(CC(C3)C1)C2)c1ccc(-c2ccc(Cl)cc2)o1	129*	?	85*	0%	44%	-7%
COc1cccc(N2CC(C(=O)Nc3nnc(SCC(=O)Nc4ccc(NC(C)=O)cc4)s3)CC2=O)c1 (stereo not given)	-4	?	-4	.	0%	10%
CCOC(=O)c1[nH]c(C)c(C)c1C	20	12µM*	-3	4%	19%	-3%
CCc1nnc(NC(=O)CCN2C(=O)c3ccccc3S2(=O)=O)s1	-21	?	-1	1%	1%	-2%
CC(C)c1ccc(NC(=O)Cc2ccc(NC3=NC4CS(=O)(=O)CC4S3)cc2)cc1 (stereo not given)	-2	-18%	-2	?	25%	9%
CN(C)/N=C/c1ccc(N2CCOCC2)cc1	45	?	23*	4%	470%	.
O=[N+]([O-])c1nn(-c2ccccc2)n(O)c1=NCCc1ccccc1	112*	-6%	25*	0%	4.1µM*	-35%
CCC(C)Nc1nc(N)c([N+](=O)[O-])c(Nc2cc(OC)ccc2OC)n1 (stereo not given)	15	?	-1	-3%	?	5%
C[C@]1(c2ccccc2)OC(C(=O)O)=CC1=O	.	10%	.	-1%	-8%	.
CCSc1nc2c([nH]c3ccccc32)c(=O)n1C	10	-22%	-5	-3%	.	3%
COc1ccc(/C=N/c2c(-c3ccco3)nc3ccccn23)cc1OC	-5	.	-5	?	?	25%
CCOC(=O)c1ccc2nc(C)c(C)nc2c1	61*	38%	17	0%	49%	5%

Screens from PubChem.
